# Measurements published in ChEMBL document CHEMBL1157539, “Thousands of chemical starting points for antimalarial lead identification” (Nature, 2010).
# Test system: HepG2
# Assay: GSK_TCMDC: Percent inhibition of human HepG2 cell line. Test compounds present at 10uM.
# Type: functional
row,SMILES,Inhibition
1,C=CCC(CC=C)N1C(=O)C(c2ccccc2)(c2ccccc2)N=C1N.O=CO,35%
2,Cc1cc(Cl)c(S(=O)(=O)N(C)c2ccccc2)cc1OCC(=O)NC1CCCCC1,3%
3,CC(C)C[C@@H](NC(=O)NC1CCC(CCN2C3CCC2CC(OC(=O)C(CO)c2ccccc2)C3)CC1)C(O)(c1ccccc1)c1ccccc1 (some centres undefined),21%
4,CCc1cn2c3c(cc(C(=O)N[C@@H](Cc4cccc(F)c4)[C@H](O)CNC4CCOCC4)cc13)N(C)S(=O)(=O)CC2.O=CO,0%
5,CCN(CCCN1CCCCC1)c1cc(C)nc(Nc2cc(C)ccc2C)n1.O=C(O)C(F)(F)F,34%
6,Cl.Cl.N=C(N)Nc1ccc(Cc2ccc(NC(=N)N)cc2)cc1,35%
7,Cc1cc(C)nc(-n2[nH]c(C)c(Cc3ccc(C(C)(C)C)cc3)c2=O)n1,0%
8,C[C@H](NC(=O)C1CCCC1)C(=O)Nc1ccc(-c2ccc(-c3nc4cc(C(F)(F)F)ccc4[nH]3)cc2)cc1,34%
9,O=C(/C=C/c1ccc(Cl)c(Cl)c1)NCCCCCN1CCC(NC(=O)Nc2ccc(Cl)cc2Cl)CC1,96%
10,COc1cc(NC(=O)c2ccc3oc4ccccc4c3c2)ccc1OCCN1CCCCC1.Cl,12%
11,O=C1OC2(CN1CC1CCN(Cc3ccc(O)c(Cl)c3)CC1)c1ccccc1-c1ccccc12,32%
12,Cl.NC1CCN(CCc2ccc(NS(=O)(=O)c3ccc(-c4ccccc4)cc3)cc2)CC1,17%
13,CN1CCCc2cc(NC(=O)c3cc(-c4ccc(Cl)cc4)cs3)ccc2C1.O=C(O)C(F)(F)F,15%
14,COc1ccc2nccc([C@@H](O)CN3CCC(NCc4ccc5c(c4)NC(=O)CS5)CC3)c2n1.O=C(O)C(=O)O,1%
15,COc1ccc(CN2CCC(CNC(C)c3cccc4ccccc34)CC2)cc1.O=C(O)C(F)(F)F (centres undefined),58%
16,COc1cc(Cc2cnc(N)nc2N)ccc1Oc1ccc(N)cc1,0%
17,Cc1ccc2ncc(Cl)c(CCN3CCC(NCc4ccc5c(n4)NC(=O)CS5)CC3)c2n1.Cl,13%
18,FC(F)(F)c1ccc2[nH]c(-c3cccc(-c4cccc(CNCc5cnn(-c6ccccc6)n5)c4)c3)nc2c1.O=C(O)C(F)(F)F,6%
19,CC(=O)Nc1ccc(CN(Cc2cccc(OC(C)(C)C)c2)Cc2ccc3c(c2)OCCO3)cc1,0%
